# Hits are enriched below; roughly 1.6% of the tested compounds scored in any of these assays.
# PABP FP inh – PABP-poly(A) binding inhibition; calls only at 35 µM; actives 1% (n = 290,000); PABP-poly(A) RNA binding, fluorescence polarization; AID 2014;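 note: calls also rest on retests at 20 µM and on dose response follow-up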
# eIF4E-4G inh – blocks eIF4E binding to eIF4G; TR-FRET eIF4E-eIF4GI(517-606) binding, 2 h; inhibition, % at 21.7 µM; actives 0.37% (n = 220,000);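 active = inhibition above about 30%, limit read from the data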;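 note: 0% = full FRET control wells and 100% = background wells lacking eIF4GI fragment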
# PERK inh – inhibitors of human PERK kinase. inhibition, % at 5.6 µM. CHO PERK-DD fusion, SEAP luminescence translation reporter. Q9NZJ5. actives 0.17% (n = 220,000);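 active = inhibition above the mean inhibition of all tested compounds plus 3 SD, set separately per screening campaign, cut at about 2.9% in these data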;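 note: PERK kinase domain activated by AP20187 dimerizer at 100 nM; 0% = DMSO with dimerizer and 100% = rapamycin at 8.4 µM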
# Target sequence (Q9NZJ5 whole entry, looked up, the tested form may be a part): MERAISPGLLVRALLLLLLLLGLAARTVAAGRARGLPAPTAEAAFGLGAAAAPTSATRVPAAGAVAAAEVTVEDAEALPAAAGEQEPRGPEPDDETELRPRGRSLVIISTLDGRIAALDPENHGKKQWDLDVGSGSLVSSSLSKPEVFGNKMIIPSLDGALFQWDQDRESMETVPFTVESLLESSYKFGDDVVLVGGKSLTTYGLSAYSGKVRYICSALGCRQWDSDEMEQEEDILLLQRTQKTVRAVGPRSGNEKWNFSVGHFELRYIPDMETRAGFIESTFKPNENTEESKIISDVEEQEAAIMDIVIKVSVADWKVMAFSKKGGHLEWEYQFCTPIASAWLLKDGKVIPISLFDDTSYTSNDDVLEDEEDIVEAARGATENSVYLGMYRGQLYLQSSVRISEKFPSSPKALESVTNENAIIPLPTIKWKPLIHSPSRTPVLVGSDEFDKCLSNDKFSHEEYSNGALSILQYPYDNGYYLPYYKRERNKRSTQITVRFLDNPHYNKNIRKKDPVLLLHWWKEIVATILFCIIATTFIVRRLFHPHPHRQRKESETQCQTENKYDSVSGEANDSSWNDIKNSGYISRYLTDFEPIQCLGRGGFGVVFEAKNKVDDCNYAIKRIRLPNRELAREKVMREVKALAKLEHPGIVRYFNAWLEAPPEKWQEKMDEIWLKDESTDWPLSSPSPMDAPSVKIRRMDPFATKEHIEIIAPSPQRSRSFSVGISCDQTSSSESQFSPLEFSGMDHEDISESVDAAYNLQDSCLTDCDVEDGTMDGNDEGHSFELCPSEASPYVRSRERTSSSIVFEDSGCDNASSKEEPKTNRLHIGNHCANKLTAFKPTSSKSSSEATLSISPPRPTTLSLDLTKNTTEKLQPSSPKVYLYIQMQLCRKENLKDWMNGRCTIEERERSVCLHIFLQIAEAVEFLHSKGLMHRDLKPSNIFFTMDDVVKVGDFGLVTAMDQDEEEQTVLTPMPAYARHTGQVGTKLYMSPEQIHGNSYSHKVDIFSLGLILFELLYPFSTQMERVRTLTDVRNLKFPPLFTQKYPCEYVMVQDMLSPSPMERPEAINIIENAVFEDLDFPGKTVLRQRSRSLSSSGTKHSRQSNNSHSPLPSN
# eIF4H inh – inhibitors of RNA binding by human eIF4H | eIF4H fluorescence polarization binding assay | inhibition, % at 35 µM | actives 0.94% (n = 290,000) | Q15056;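 note: calls also rest on retests at 20 µM and on dose response follow-up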
# MLLE-PAM2 inh – inhibitors of microRNA-mediated deadenylation, human PABP1 MLLE binding; GST-MLLE / FITC-PAM2 fluorescence polarization; inhibition, % at 20 µM; actives 0.36% (n = 360,000); in the data active = inhibition above about 35%, passing the limit was not always enough;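 note: plate controls were DMSO wells with GST-MLLE for no effect and wells lacking GST-MLLE protein for full effect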
# Active calls of the source: *; i = inactive; ? = inconclusive; . = not tested or not shown; + = active, no number; [ ] = another dose, or the depositor's remark. Unless noted, the rule behind the calls is not given here.
SMILES,PABP FP inh,eIF4E-4G inh,PERK inh,eIF4H inh,MLLE-PAM2 inh
c1cc2c3c(cccc3c1)C(N1CCOCC1)=N2,+,2,2,58,33
Nc1ccc2ncccc2c1N,+,.,.,87*,11
O=c1c2cc(N3CCOCC3)ccc2[nH]c(=S)n1Cc1ccco1,+,.,.,91*,5
Cc1ccc(-c2ccc(C3C(C#N)=C(N)Oc4n[nH]c(C)c43)o2)cc1 (centres undefined),+,1,1,54*,-16
S=C(Nc1cccc(Cl)c1)NC1CCCCC1,i,-5,1,4,-15
COc1c(C=O)cc2c3c1CCCN3CCC2,i,.,.,0,-8
CNc1ccccc1,.,.,.,.,11
COc1ccc(NC(=O)CNC(=O)Cc2cccc3ccccc23)c(OC)c1,.,.,.,.,-19
COC(=O)C1C(O)=C(C=Nc2ccccc2)C(=O)CC1(C)C (centres undefined),i,1,1,-4,3
CC1Cc2ccccc2N1C(=O)CCS(=O)(=O)c1ccc2c(c1)NC(=O)CS2 (centres undefined),+,.,.,58,-16
CC1(C)c2ccccc2N2CC(=O)NC21/C=C/c1ccco1 (centres undefined),i,7,2,24,-25
CCn1c(N)c(C(=O)NCCCOC)sc1=S,i,-4,0,1,21
NNC(=O)c1cc2c(ccc3ccccc32)o1,i,3,1,6,-7
CO/N=C\Cc1oc(=O)c(NC(=O)c2ccccc2)cc1C(=O)OC,+,.,0,81*,-1
Cc1ccccc1/C=N/NC(=O)Cn1cnc([N+](=O)[O-])n1,i,-8,1,-2,-1
CCCCCCOc1ccc(-c2ccc(C#N)cn2)cc1,i,3,3.1*,-11,-11
CCOC(=O)CSc1nc2c(sc(=S)n2-c2ccccc2OC)c(=O)n1Cc1ccco1,i,-4,-1,4,38*
O=C(NC(=S)Nc1ccc2c(c1)C(=O)c1ccccc1C2=O)c1ccc(F)cc1,+,-7,1,70,.
COc1ccc([N+](=O)[O-])cc1N(CC(O)CN1CCCCC1)S(=O)(=O)c1ccc(C)cc1 (centres undefined),+,-1,0,112*,0
O=C(c1ccccc1)c1ccc2nc(-c3ccco3)c(-c3ccco3)nc2c1,i,24,0,96,2
Oc1cc(NCc2ccc(F)cc2)cc2cccnc12,.,.,.,.,22
COc1ccccc1N1CCN(C(=O)c2oc3c(c2C)C(=O)CC(C)(C)C3)CC1,i,.,.,2,2
O=C(O)C(Cc1ccccc1)N1C(=O)/C(=C/C=C/c2ccco2)SC1=S (centres undefined),+,53*,0,85*,-41
O=C(Nc1cccc(S(=O)(=O)NC2=NCCCCC2)c1)c1cc(-c2ccco2)nc2ccccc12,i,35*,-1,74,-22
C=CCn1c(SCC(=O)c2cc(C)n(C(C)COC)c2C)nc2sc(C)c(C)c2c1=O (centres undefined),i,7,0,-13,40*
SMILES,PABP FP inh,eIF4E-4G inh,PERK inh,eIF4H inh,MLLE-PAM2 inh
Nc1nc(=S)c2[nH]c(=S)[nH]c2[nH]1,.,.,.,.,20
N#C/C(=C\c1ccc(Cl)cc1)C(=O)Nc1cccnc1,i,1,0,-5,0
CCN(CC)C(=O)[C@H]1CC(CC(=O)NCC23CC4CC(CC(C4)C2)C3)C(=O)N2CCc3c([nH]c4ccc(OC)cc34)[C@]12C (some centres undefined),.,.,.,.,9
COC(=O)c1ccc(CSc2n[nH]c(=S)s2)o1,i,33*,0,-11,-44
COc1cc(Br)cc(C(=O)N2CCc3ccccc32)c1OC,.,.,.,.,2
N/C(=N\N=C\c1ccc([N+](=O)[O-])cc1)c1nonc1N,i,-10,3.4*,-16,15
Cc1cccn2cc(COc3ccc(-c4ccccc4)cc3)nc12,i,2,1,5,12
CC(=O)N1CCN=C1SCc1cccc(F)c1,i,.,.,-9,6
CC[n+]1c(/C=C/Nc2ccccc2)sc2ccccc21,+,2,2,-1,-105
CCOCc1cnc(C)nc1NCC(=O)c1c(C)[nH]c2ccc(OC)cc12,+,-8,0,+,-102
COc1ccccc1C(=O)NC(CCSC)C(=O)OCC(=O)c1ccc[nH]1 (centres undefined),+,-2,0,60*,5
COc1ccc(CC(=O)Nc2ccc(-c3nnc(-c4ccccc4)o3)cc2)cc1OC,i,33*,1,-48,-20
COc1nccnc1NS(=O)(=O)c1ccc(NC(=S)NC(=O)/C=C/c2ccccc2)cc1,i,-2,0,1,45*
COc1ccc(C(=O)NC(=S)NCc2cccnc2)cc1[N+](=O)[O-],i,1,0,-5,38*
S=C(Nc1ccccc1)N1N=C(c2cccs2)CC1c1cccs1 (centres undefined),i,0,0,-8,-93
Cc1cc(C)c2nc(N3C(=O)C(O)=C(C(=O)c4ccco4)C3c3ccco3)sc2c1 (centres undefined),i,.,.,66*,4
Oc1ccccc1-c1cc(C(F)(F)C(F)F)nc(-c2ccccc2)n1,i,0,3.0*,-7,9
Nc1cccc2c1C(=O)N(c1ccccc1)C2=O,.,.,.,.,48*
Oc1c(Br)cc(Br)cc1C=Nc1ccc2[nH]ncc2c1,i,3,1,37,-76
CCOc1cc2c(C#N)c(N3CCOCC3)nc(N)c2c(N)n1,+,5,.,73*,7
COc1cc(-c2nnc(SCC(=O)c3cc(C)n(CC4CCCO4)c3C)o2)cc(OC)c1OC (centres undefined),+,2,-1,70*,-90
Cc1cscc1NC(=O)/C=C/C(=O)O,i,0,3.5*,-3,6
COc1ccc(-c2[nH]ncc2CN2CCN(Cc3cccs3)CC2)c(F)c1,i,-1,0,-4,-5
NC(=O)COc1ccc(-n2cnnn2)cc1,i,22,2,92*,2
Cc1ccc(S(=O)(=O)OCC(=O)Nc2ccc(C(=O)O)c(O)c2)cc1,.,.,.,.,44*
SMILES,PABP FP inh,eIF4E-4G inh,PERK inh,eIF4H inh,MLLE-PAM2 inh
CC(=O)Nc1nc2n(n1)C(c1ccccc1)C=C(c1ccccc1)N2 (centres undefined),i,-1,-1,18,59*
NC(Cc1ccc(C(F)(F)F)cc1)c1csc(Nc2ccc(C(=O)NCc3ccco3)cn2)n1 (centres undefined),.,.,.,.,-28
CCCN(C(=O)COC(=O)c1[nH]c(C)c(C(=O)OC)c1C)c1c(N)n(Cc2ccccc2)c(=O)[nH]c1=O,.,.,.,.,-32
Cc1[nH]n(C(N)=S)c(=O)c1N=Nc1cccc([N+](=O)[O-])c1C,i,.,.,-3,22
Cc1cnc(C(=O)NCCc2ccc(Cl)cc2)cn1,i,.,.,9,-6
COc1ccc2nc(/C(C#N)=C\c3ccc(Oc4ccc([N+](=O)[O-])cn4)cc3)[nH]c2c1,+,5,0,84*,-82
